# Experimental data published in PubChem BioAssay.
# The source made the active and inactive calls.
# Tests used:
# [1] = system: PRMT1 (protein arginine N-methyltransferase 1); experiment: PRMT1 binders on small-molecule microarrays, primary screen, biochemical, small-molecule microarray, 635 nm fluorescence (AID 1088); conditions: small-molecule microarray binding, higher = more signal;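 note: binding of Prmt1 protein to compounds spotted on small-molecule microarray slides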
# [2] = yeast growth modulation, basal conditions, primary screen, YJM789 clinical isolate, OD600, 24 h (AID 1089);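 note: growth of clinical yeast isolate S. cerevisiae YJM 789 seeded 1000 cells per well; test concentration not given here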; conditions: S. cerevisiae YJM789 growth, higher = more signal, called active from +8 up or from −8 down
# [3] = fission yeast growth modulation, primary screen, strain 972, OD600, 24 h, no modulator (AID 1090);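 note: basal condition with compound alone and no growth modifier present; test concentration not given here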; conditions: S. pombe 972 growth, higher = more signal, called active from +8 up or from −8 down
# [4] = S. cerevisiae growth modulation with rapamycin, primary screen, strain BY4716, OD600, 96 h (AID 1091); conditions: higher = more signal, called active from +8 up or from −8 down; note: test concentration not given here
# [5] = target: Torsin-1A-interacting protein 2 (Homo sapiens) (UniProt Q8NFQ8); experiment: LULL1 binders on small-molecule microarray, primary screen, cell lysate, human LULL1 lysate, 635/667 nm fluorescence (AID 1092); conditions: hLULL1 lysate binding, 635 nm fluorescence, higher = more signal;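 note: probe is lysate of COS7 cells overexpressing human LULL1; score merges per-feature 667 nm fluorescence with signal-to-noise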
# [6] = E. coli growth modulation, two-sided OD650, primary screen, E. coli filamentation project, strain DRC41, 24 h (AID 1093); conditions: OD650, 24 h, higher = more signal, called active from +8 up or from −8 down;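 note: MC1000 strain lacking acrAB efflux and sulA so SOS filamentation is blocked; test concentration not given here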
# [7] = small-molecule microarray binders of probe aLefty2, primary screen, biochemical, biotinylated probe, 635/667 nm fluorescence (AID 1094); conditions: higher = more signal;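 note: score merges spot fluorescence near 667 nm with spot signal-to-noise ratio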
# [8] = system: Noggin (protein binding on small-molecule microarray); experiment: Noggin binders on small-molecule microarray, primary screen, biochemical, 635/667 nm fluorescence (AID 1095); conditions: 635 nm fluorescence, higher = more signal;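 note: score merges 667 nm feature fluorescence with signal to noise over triplicate slides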
# [9] = target: Neurogenic locus notch homolog protein 3 (Homo sapiens) (UniProt Q9UM47); experiment: NOTCH3 binders on small-molecule microarray, primary screen, biochemical, 635/667 nm fluorescence (AID 1096); conditions: NOTCH3 binding, 635 nm fluorescence, higher = more signal
# [10] = small-molecule microarray binders of probe aEGFR, primary screen, biochemical, biotinylated probe, 635/667 nm fluorescence (AID 1097); conditions: higher = more signal;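 note: probe is a biotinylated anti-EGFR antibody binding compounds printed on slides; score combines fluorescence near 667 nm and signal to noise of each spot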
# [11] = system: Plasmodium falciparum Sir2 (PF13_0152, Sir2A); experiment: pfSir2 binders on small-molecule microarrays, primary screen, biochemical, small-molecule microarray, 635 nm fluorescence (AID 1098); conditions: small-molecule microarray binding, fluorescence 635 nm; higher = more signal;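 note: score merges spot fluorescence intensity with its signal-to-noise ratio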
# [12] = small-molecule microarray binders of probe aDKK1, primary screen, biochemical, biotinylated probe, 635/667 nm fluorescence (AID 1099); conditions: higher = more signal;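 note: score merges 667nm spot fluorescence with signal to noise across triplicate slides; reference of the scale not given here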
# [13] = small-molecule microarray binders of probe aCHRDL2, primary screen, biochemical, biotinylated probe, 635/667 nm fluorescence (AID 1100); conditions: higher = more signal
# [14] = splicing luciferase reporter signal modulators, primary screen, spliceosome inhibition project, cell-based, HEK293, splice +/- reporter (AID 1101); conditions: luminescence, 24 h, higher = more signal, called active from +8 up or from −8 down;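 note: HEK293 cells carrying a splicing-competent luciferase reporter gene; test concentration not given here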
# [15] = target: Fibroblast growth factor 10 (Homo sapiens) (UniProt O15520); experiment: FGF10 binders on small-molecule microarrays, primary screen, biochemical, small-molecule microarray, 635 nm fluorescence (AID 1102); conditions: FGF10 binding, fluorescence 635 nm, higher = more signal
# [16] = system: glycogen synthase kinase-3 (GSK3A per assay name; protocol says GSK3B); experiment: GSK3 binders on small-molecule microarrays, primary screen, biochemical, small-molecule microarray, 635 nm fluorescence, GSK3A (AID 1103); conditions: small-molecule microarray binding, fluorescence 635 nm; higher = more signal; note: the record names both GSK3A and GSK3B
# [17] = target: Epidermal growth factor receptor (Homo sapiens) (UniProt P00533); experiment: EGFR binders on small-molecule microarrays, primary screen, biochemical, small-molecule microarray, 635 nm fluorescence (AID 1104); conditions: EGFR binding, higher = more signal;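 note: score merges 667 nm emission intensity with spot signal to noise over triplicate slides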
# [18] = target: Follistatin-related protein 3 (Homo sapiens) (UniProt O95633); experiment: FSTL3 binders on small-molecule microarrays, primary screen, biochemical, small-molecule microarray, 635 nm fluorescence (AID 1105); conditions: FSTL3 binding, higher = more signal;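 note: score merges emission near 667 nm and signal to noise per printed spot across three slides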
# [19] = target: Dickkopf-related protein 1 (Homo sapiens) (UniProt O94907); experiment: DKK1 binders on small-molecule microarrays, primary screen, biochemical, small-molecule microarray, 635 nm fluorescence scan (AID 1106); conditions: DKK1 binding, higher = more signal;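 note: score merges emission near 667 nm with signal to noise over three replicate slides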
# [20] = system: Inhibin beta A chain (activin A); experiment: INHBA (activin A) binders on microarrays, primary screen, biochemical, small-molecule microarray, 635 nm fluorescence scan (AID 1107); conditions: small-molecule microarray binding, higher = more signal;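 note: mouse activin A protein probed at 4.33 µg/mL on printed slides; score merges bound-protein fluorescence near 667 nm with spot signal-to-noise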
# Sequence of Neurogenic locus notch homolog protein 3 (Homo sapiens) (Q9UM47 whole entry, looked up): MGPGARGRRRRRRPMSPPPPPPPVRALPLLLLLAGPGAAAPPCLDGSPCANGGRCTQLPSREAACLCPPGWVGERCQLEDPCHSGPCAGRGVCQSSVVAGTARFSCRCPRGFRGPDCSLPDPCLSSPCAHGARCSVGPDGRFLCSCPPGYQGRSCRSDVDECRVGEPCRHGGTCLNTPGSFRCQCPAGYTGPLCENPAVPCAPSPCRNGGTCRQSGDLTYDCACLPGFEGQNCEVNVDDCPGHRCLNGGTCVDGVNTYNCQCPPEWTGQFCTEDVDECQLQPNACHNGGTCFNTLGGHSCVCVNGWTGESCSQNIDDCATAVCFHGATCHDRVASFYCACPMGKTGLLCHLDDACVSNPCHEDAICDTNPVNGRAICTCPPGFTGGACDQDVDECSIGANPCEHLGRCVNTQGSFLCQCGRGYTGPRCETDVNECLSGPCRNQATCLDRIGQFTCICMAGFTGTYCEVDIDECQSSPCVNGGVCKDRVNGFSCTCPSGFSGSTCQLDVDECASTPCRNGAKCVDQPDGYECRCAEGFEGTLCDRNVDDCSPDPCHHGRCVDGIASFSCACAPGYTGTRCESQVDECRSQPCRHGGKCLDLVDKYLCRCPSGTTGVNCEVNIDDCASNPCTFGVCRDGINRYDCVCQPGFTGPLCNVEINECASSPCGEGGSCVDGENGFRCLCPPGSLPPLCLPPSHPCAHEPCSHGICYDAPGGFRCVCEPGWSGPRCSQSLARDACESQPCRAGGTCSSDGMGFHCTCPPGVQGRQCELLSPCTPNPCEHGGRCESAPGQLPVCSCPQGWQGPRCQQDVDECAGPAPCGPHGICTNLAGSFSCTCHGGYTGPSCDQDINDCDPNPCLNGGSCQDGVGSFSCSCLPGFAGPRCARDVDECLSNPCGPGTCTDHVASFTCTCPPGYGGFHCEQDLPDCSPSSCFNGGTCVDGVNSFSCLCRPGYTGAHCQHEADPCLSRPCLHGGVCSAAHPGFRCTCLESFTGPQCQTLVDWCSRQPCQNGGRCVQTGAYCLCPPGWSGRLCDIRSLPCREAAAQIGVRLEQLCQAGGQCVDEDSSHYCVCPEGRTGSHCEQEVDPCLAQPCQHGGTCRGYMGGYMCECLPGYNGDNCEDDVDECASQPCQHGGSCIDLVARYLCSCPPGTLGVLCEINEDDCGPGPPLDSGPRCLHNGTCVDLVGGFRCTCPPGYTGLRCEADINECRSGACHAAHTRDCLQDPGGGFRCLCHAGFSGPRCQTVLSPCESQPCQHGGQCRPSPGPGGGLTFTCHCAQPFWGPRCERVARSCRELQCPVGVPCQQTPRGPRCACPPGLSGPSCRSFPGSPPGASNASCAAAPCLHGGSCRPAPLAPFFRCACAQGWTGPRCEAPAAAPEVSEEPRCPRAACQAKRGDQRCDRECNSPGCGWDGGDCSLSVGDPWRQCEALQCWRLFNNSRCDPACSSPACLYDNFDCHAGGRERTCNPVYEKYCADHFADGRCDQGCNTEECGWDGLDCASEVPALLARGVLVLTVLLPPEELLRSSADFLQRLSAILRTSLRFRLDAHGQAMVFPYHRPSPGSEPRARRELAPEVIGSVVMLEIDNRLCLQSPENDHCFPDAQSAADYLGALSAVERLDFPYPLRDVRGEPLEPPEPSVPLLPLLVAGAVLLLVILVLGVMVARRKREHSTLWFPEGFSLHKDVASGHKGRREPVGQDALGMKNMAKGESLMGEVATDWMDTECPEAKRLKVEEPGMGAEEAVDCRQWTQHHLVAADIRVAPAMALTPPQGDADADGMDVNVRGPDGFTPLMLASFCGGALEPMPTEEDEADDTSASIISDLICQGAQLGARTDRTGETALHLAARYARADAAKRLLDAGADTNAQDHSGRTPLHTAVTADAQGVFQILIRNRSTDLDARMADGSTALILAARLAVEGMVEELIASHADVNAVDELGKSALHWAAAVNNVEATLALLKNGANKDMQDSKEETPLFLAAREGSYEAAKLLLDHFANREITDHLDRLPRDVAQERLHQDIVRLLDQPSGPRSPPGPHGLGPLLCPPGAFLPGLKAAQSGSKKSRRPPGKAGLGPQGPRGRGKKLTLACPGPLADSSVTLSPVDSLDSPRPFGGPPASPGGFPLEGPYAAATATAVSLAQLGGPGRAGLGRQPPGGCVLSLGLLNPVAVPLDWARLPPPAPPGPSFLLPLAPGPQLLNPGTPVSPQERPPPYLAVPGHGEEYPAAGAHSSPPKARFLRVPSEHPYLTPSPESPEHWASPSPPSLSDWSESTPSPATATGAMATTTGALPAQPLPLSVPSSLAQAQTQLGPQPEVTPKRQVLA
# Sequence of Fibroblast growth factor 10 (Homo sapiens) (O15520 whole entry, looked up): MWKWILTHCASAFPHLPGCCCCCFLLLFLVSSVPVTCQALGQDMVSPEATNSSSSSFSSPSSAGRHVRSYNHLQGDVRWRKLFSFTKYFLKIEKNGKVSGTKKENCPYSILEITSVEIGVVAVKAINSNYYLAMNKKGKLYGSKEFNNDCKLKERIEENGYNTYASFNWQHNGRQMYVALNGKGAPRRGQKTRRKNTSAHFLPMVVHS
# Sequence of Epidermal growth factor receptor (Homo sapiens) (P00533 whole entry, looked up): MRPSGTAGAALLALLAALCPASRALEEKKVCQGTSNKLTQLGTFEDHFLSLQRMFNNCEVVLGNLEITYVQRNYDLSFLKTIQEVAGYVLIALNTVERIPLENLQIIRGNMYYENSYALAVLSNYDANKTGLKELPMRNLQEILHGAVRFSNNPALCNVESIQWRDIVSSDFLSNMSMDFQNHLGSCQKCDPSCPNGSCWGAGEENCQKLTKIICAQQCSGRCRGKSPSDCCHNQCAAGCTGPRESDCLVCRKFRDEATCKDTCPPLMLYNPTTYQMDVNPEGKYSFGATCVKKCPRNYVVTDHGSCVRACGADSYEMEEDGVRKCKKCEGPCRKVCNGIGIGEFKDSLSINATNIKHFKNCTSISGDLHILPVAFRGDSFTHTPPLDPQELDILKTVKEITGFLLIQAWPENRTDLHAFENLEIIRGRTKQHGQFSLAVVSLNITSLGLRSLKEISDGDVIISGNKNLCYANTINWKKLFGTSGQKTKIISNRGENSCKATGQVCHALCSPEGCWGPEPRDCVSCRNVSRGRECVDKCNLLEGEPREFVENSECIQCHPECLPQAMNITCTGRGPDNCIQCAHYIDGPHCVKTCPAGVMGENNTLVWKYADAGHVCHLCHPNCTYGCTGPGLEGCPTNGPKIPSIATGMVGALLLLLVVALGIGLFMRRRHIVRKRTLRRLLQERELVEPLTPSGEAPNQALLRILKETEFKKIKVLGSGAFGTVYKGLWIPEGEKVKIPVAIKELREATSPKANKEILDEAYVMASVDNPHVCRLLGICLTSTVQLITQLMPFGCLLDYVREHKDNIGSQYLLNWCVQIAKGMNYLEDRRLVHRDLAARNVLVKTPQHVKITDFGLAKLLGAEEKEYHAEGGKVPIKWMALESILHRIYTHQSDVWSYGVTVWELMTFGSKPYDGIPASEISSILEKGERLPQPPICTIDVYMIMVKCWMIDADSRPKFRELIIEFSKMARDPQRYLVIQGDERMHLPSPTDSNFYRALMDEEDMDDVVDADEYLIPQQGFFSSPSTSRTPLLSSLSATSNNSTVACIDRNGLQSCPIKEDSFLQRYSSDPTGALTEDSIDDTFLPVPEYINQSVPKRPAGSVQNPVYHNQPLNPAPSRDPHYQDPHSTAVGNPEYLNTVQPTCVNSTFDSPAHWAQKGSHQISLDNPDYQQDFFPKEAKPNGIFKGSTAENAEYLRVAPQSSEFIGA
# Sequence of Follistatin-related protein 3 (Homo sapiens) (O95633 whole entry, looked up): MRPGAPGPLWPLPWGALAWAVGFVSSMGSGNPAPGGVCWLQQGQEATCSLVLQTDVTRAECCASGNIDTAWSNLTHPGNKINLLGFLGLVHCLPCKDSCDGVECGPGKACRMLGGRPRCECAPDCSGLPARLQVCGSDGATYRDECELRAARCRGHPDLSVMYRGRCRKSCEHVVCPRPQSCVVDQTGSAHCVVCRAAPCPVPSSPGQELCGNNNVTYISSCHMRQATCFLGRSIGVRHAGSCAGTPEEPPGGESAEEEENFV
# Sequence of Torsin-1A-interacting protein 2 (Homo sapiens) (Q8NFQ8 whole entry, looked up): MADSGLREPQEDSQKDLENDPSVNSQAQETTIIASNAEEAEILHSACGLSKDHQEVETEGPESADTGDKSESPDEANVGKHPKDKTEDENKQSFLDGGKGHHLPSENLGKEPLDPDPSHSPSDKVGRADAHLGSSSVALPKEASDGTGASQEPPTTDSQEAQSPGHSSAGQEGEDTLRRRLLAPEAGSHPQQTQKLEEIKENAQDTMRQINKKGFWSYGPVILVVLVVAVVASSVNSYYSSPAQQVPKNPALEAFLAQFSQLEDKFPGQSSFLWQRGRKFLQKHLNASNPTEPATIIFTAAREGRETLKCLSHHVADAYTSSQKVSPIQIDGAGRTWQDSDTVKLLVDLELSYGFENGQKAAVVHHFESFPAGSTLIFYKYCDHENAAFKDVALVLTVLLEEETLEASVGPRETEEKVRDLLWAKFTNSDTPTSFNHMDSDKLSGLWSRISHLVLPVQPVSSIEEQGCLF
# Sequence of Dickkopf-related protein 1 (Homo sapiens) (O94907 whole entry, looked up): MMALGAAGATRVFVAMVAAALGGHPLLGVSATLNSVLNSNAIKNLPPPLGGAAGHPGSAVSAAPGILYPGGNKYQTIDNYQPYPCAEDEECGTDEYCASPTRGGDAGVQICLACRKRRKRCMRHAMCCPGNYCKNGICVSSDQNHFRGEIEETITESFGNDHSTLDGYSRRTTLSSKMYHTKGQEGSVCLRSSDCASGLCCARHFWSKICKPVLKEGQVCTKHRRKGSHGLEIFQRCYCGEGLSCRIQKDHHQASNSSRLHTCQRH
Compound,composite z-score [1],z-score [2],z-score [3],z-score [4],composite z-score [5],z-score [6],composite z-score [7],composite z-score [8],composite z-score [9],composite z-score [10],composite z-score [11],composite z-score [12],composite z-score [13],z-score [14],composite z-score [15],composite z-score [16],composite z-score [17],composite z-score [18],composite z-score [19],composite z-score [20]
C=CCOC(=O)[C@H]1[C@@H]2C(=O)O[C@@H](c3ccccc3)[C@@H](c3ccccc3)N2[C@@H](c2ccc(OCCOC(=O)[C@H]3C[C@H]4C(=O)N[C@@H](CC(C)C)C(=O)N4[C@H]3c3ccc(O)cc3)cc2)[C@]12C(=O)Nc1ccccc12,1.53,2.24 (inactive),1.47 (inactive),3.92 (inactive),2.42,0.0375 (inactive),-0.084,0.993,1.08,0.11,1.58,0.0955,0.202,0.119 (inactive),1.47,1.34,1.41,1.4,1.54,0.509
C=CCC(OC(C)=O)[C@@H]1[C@@H](N(Cc2cc3ccccc3o2)C(=O)Cc2ccc(OC)cc2)c2cc(OCCCO)ccc2N1C(=O)c1ccc2ccccc2n1 (stereo not given in full),0.404,-0.256 (inactive),-0.844 (inactive),0.292 (inactive),0.295,1.03 (inactive),0.0478,0.356,0.0707,0.0453,0.0682,0.0671,0.393,-0.536 (inactive),0.116,0.0115,0.357,0.367,0.0467,1.42
COc1ccc([Si](C)(C)[C@H]2[C@H](CCO)O[C@@]3(C(=O)N(Cc4ccc(NC(=O)[C@H](C)O)cc4)c4ccccc43)[C@@H]2C)cc1,1.58,2.39 (inactive),-1.36 (inactive),4.78 (inactive),2.19,1.38 (inactive),-0.142,0.862,0.762,0.0337,0.931,0.162,0.193,-2.32 (inactive),1.14,1.07,0.161,0.0961,0.156,0.531
COCCOC(=O)N1C(=O)[C@@]2(c3cc(C#CCCO)ccc31)[C@H](C(N)=O)[C@H]1C(=O)O[C@H](c3ccccc3)[C@H](c3ccccc3)N1[C@@H]2c1ccccc1OCCO,1.54,1.85 (inactive),1.17 (inactive),3.4 (inactive),2.15,-0.497 (inactive),0.319,0.989,1.15,0.105,1.59,0.7,0.694,-0.871 (inactive),0.738,1.3,0.375,0.911,0.403,0.042
COC(=O)[C@@]1(Cc2ccccc2)[C@H]2c3cc(C(=O)N(C)C)n(CCO)c3C[C@H]2CN1C(=O)c1ccccc1,0.805,0.136 (inactive),0.612 (inactive),0.26 (inactive),4.04,-0.508 (inactive),0.381,-0.779,1.02,0.418,0.621,1.25,1.21,0.395 (inactive),0.909,0.594,-0.745,-0.181,-0.994,-0.206
